Rows were chosen to be rich in hits. Some 3% of all compounds tested hit in one or more screens of this group.
TRb-SRC2 inh – disrupts binding of human TR beta to SRC2; P10828; Potency, µM (series often up to 106 µM), without a hit: top-dose activity change, negative = inhibition, usual class: inhibitors; TRbeta-SRC2 peptide binding, fluorescence polarization; receptor liganded with 1 µM T3; actives 0.065% (n = 280,000);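 also: plate controls were bound peptide for no effect and peptide without receptor for full effect; nearly all actives have a fitted effect of over 50% in size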
Target sequence (P10828 whole entry, looked up): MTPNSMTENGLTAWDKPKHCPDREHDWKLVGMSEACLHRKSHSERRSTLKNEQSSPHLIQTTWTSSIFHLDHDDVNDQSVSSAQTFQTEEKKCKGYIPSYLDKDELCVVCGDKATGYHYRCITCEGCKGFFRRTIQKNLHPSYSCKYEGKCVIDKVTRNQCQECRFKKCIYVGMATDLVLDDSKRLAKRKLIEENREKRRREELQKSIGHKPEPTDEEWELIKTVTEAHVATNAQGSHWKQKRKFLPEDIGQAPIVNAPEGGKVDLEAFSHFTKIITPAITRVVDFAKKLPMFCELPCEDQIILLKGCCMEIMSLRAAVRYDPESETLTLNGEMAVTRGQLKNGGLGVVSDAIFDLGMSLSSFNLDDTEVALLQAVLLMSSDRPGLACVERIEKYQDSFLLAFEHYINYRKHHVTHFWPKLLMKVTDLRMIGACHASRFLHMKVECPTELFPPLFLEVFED
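Read-out is fluorescence polarization (555 nm excitation, 632 nm emission) of a Texas Red SRC2 coactivator peptide; loss of signal reflects blocked binding to human TRb ligand-binding domain in the presence of 1 uM T3.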
TR SRC2 fluor cs – Texas Red fluorescence interference in TRb-SRC2 counter-screen; actives 0.29% (n = 280,000); Potency, µM (titrated, usually from 106 µM), for inactives: at the highest dose fluorescence change, negative = quenching; TRb/SRC2 Texas Red total fluorescence interference; active = well fitted curve in either direction with a large enough effect; inconclusive = small, poorly fitted or top-dose-only effect
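Human TRβ ligand-binding domain (0.6 uM) and Texas Red SRC2 peptide (20 nM) in Tris buffer with 1 uM T3 and 5% DMSO were incubated with pinned compound for 5 hr at ambient temperature. Total fluorescence was computed as S + 2P (555/632 nm).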
Tau fibril FP – inhibitors of human tau fibril formation; P10636; K18 P301L tau heparin fibrillization, Alexa594 FP, 6 h; Potency, µM (top dose mostly 57.7 µM), without a hit: top-dose activity, negative = inhibition, hits mostly inhibitors; actives 0.39% (n = 280,000); AID 1468; also: nearly all actives have a fitted effect of over 55% in size
Target sequence (P10636 561-689 P618L limits assumed): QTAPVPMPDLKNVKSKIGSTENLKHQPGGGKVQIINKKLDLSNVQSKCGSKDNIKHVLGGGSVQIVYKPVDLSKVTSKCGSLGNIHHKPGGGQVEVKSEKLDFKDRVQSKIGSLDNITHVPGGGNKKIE
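Steps: dispense K18 P301L tau (15 uM plus 0.24 uM Alexa 594 tracer, final) in pH 7 sodium acetate; add compound; add heparin (20 uM final); incubate 6 hr, 37 C; add ThT (30 uM final); after 1 hr ambient, read FP.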
Tau ThT inhib – blocks human tau fibril formation measured by thioflavin T; P10636; recombinant tau K18 P301L, heparin-induced fibrillization, ThT fluorescence; Potency, µM (titrated, usually from 57.4 µM), inactives show at the highest dose activity, negative = inhibition, most hits filed as inhibitors; actives 2.1% (n = 270,000); also: nearly all actives have a fitted effect of over 55% in size
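Tau K18 P301L fragment (15 uM unlabeled plus 0.24 uM Alexa 594-labeled) in 100 mM sodium acetate pH 7 with compound, fibrillization induced by 20 uM heparin for 6 hr at 37 C. Thioflavin T (30 uM) added, fluorescence read after 1 hr (ex 450, em 510 nm).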
Tau fluor counter – counter-screen for tau fibril formation inhibitors; tau K18 P301L Alexa594 fluorescence, heparin fibrillization; Potency, µM (doses to about 57.7 µM), for the others: at the highest dose activity change, negative = decrease; actives 0.93% (n = 280,000); AID 1463; also: nearly all actives have a fitted effect of over 55% in size
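Human tau K18 P301L (15 uM unlabeled, 0.24 uM Alexa 594-labeled) in 100 mM sodium acetate pH 7 with 20 uM heparin, 6 hr at 37 C. ThT 30 uM added, 1 hr ambient; Alexa 594 FP and total fluorescence read at 555/632 nm.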
Active calls of the source: *; ? = inconclusive; / = not tested or not shown; ! = repeats disagree; [ ] = remark or other dose. Unless noted, calls follow the shape of the dose curve; as a rule, active = well fitted curve in the direction sought with a large enough effect; inconclusive = small, poorly fitted or top-dose-only effect, or another doubt; inactive = no such curve, though single readings can be large; an effect the other way counts as inactive or inconclusive. Unless noted, % is scaled to controls: 0 for no effect and ±100 for the full control effect; potency is read from the fitted curve at half-maximal effect.

SMILES	TRb-SRC2 inh	TR SRC2 fluor cs	Tau fibril FP	Tau ThT inhib	Tau fluor counter
CCN1CCc2c(sc(-n3cccc3)c2C(C)NC(=O)Nc2ccc(Br)cc2)C1 (stereo unspecified)	-1%	10%	25µM*	-4%	?
CCCCC/C(C=O)=C/c1ccccc1	-1%	-1%	/	/	/
O=C(N/N=C/c1cc(Br)ccc1O)c1ccncc1	-3%	-1%	?	-9%	-9%
O=C(Nc1ccccc1)N(Cc1cccs1)c1ccc(F)cc1	-2%	-36%	?	-5%	-8%
O=C1/C(=C\c2cccs2)Sc2ccc3ccccc3c21	-12%	10%	-2%	1µM*	-22%
Nc1nonc1C(=O)NCCN=Cc1ccccc1O	-13%	-1%	-5%	2%	0%
CCOC(=O)c1cnc2ccc(Cl)cc2c1Nc1ccc(N2CCOCC2)cc1	15%	0%	-12%	16µM*	?
CCCn1c2ccccc2c2cnn(CC(=O)NCc3ccc(OC)cc3)c(=O)c21	0%	-3%	-15%	3%	-8%
CCOC(=O)c1cnc2ccccc2c1Nc1ccc(C(=O)O)cc1	-6%	-2%	8%	-2%	-5%
COc1ccc(S(=O)(=O)c2c(SC)nn(CC(=O)Nc3ccc(C)c(Cl)c3)c2N)cc1	-2%	-2%	25µM*	7%	?
O=S(=O)(NCc1ccc(F)cc1)c1ccc2[nH]c3c(c2c1)CCCCC3	2%	-4%	-5%	-1%	16µM*[quencher]
Cc1ccccc1S(=O)(=O)NC1OC(=O)C(Cl)=C1Cl (stereo unspecified)	-10%	-1%	28µM*	28µM*	-22%
C=CC1=C(C)/C(=C/c2[nH]c(Cc3[nH]c(/C=C4\NC(=O)C(C)=C4C=C)c(C)c3CCC(=O)O)c(CCC(=O)O)c2C)NC1=O	-6%	16%	?	10µM*	?
CC(=O)C1=C(S(=O)(=O)c2ccc(C)cc2)CS(=O)(=O)C1	-6%	-1%	28µM*	25µM*	-20%
CC(C)C[C@H](NC(=O)[C@H](Cc1ccccc1)NC(=O)CNC(=O)[C@H](CCC(=O)O)NC(=O)[C@H](CCCNC(=N)N)NC(=O)[C@H](C)NC(=O)[C@H](C)NC(=O)[C@@H](N)CC(=O)O)C(=O)N[C@@H](CC(=O)O)C(=O)N[C@H](C(=O)N[C@@H](CC(C)C)C(=O)N[C@H](C(=O)N[C@H](C(=O)N[C@@H](CC(C)C)C(=O)N[C@@H](Cc1cnc[nH]1)C(=O)N[C@@H](CCCNC(=N)N)C(=O)N[C@@H](C)C(=O)NCC(=O)N[C@@H](C)C(=O)N[C@@H](CCCNC(=N)N)C(=O)O)C(C)C)C(C)C)[C@@H](C)O	2%	0%	/	/	/
Cn1c(=O)c2sccc2n2c(CCC(=O)N3CCN(c4ccc(F)cc4)CC3)nnc12	5%	10%	-2%	-14%	-12%
CCOC(=O)c1ccc(NC(=S)NCCc2ccccc2F)cc1	1%	2%	28µM*	-24%	20µM*[quencher]
CCOC(=O)c1c(C)oc2c1cc(NS(=O)(=O)c1ccc(C)cc1)c1ccccc12	-2%	4%	-2%	1%	-21%
COc1ccc(NC(=O)/C=C/c2ccccc2[N+](=O)[O-])c(OC)c1	-4%	-1%	10%	13µM*	?
COc1ccc(C2CC(c3ccccc3)Oc3cc(C)c(Cl)c(C)c32)cc1 (stereo unspecified)	-4%	-1%	/	/	/
O=C(N/N=C/c1ccc(OC(=O)c2ccccc2)c([N+](=O)[O-])c1)c1ccc(O)cc1	-8%	-14%	-12%	8.9µM*	?
COc1cc(/C=N/Nc2nc(-c3ccc(S(=O)(=O)N(C)C)cc3)cs2)ccc1O	-5%	-2%	3%	10µM*	13µM*[quencher]
COc1cc(-c2nc3ccc(Cl)cn3c2Nc2ccc3c(c2)OCO3)ccc1O	-7%	-5%	11%	?	14µM*[quencher]
CC1(C)CC(=O)C(CC2CCCCC2=O)C(=O)C1 (stereo unspecified)	1%	1%	1%	8%	10%
CCOC(=O)c1sc(N2C(=O)c3oc4cc(C)c(C)cc4c(=O)c3C2c2ccc(C)cc2)nc1C (stereo unspecified)	1%	5%	4%	-6%	1%
SMILES	TRb-SRC2 inh	TR SRC2 fluor cs	Tau fibril FP	Tau ThT inhib	Tau fluor counter
CCOC(=O)CNC(=O)O[C@@H]1C(=O)c2cc(Br)ccc2O[C@H]1c1cccc(OC)c1	3%	-1%	1%	-12%	-11%
O=c1c(N2CCN(c3ccccc3)CC2)csc2ccc(Cl)cc12	22%	-12%	-13%	13µM*	?
CCCOP(=O)(c1ccc(N(C)C)cc1)C(Nc1ccccc1)c1ccc(N(C)C)cc1 (stereo unspecified)	-19%[53 µM]	32µM*[quencher]	1%	-3%	-5%
CNc1ccc(Br)cc(C(=O)/C=C/c2ccc(OC)cc2OC)c1=O	3%	-4%	?	11µM*	?
CCCCCCN(C(=O)CCCCCN1C(=O)NC(c2ccccc2-c2ccccc2)C(C(=O)OCc2ccccc2)=C1C)C(C(=O)NCCCC)c1ccc(OCC(=O)OC)c(C(=O)OC)c1 (stereo unspecified)	2%	3%	6%	?	-16%
CC(C)CC(=O)Nc1nnc(SCc2cc(=O)n3ccccc3n2)s1	-3%	0%	-2%	-3%	-7%
CCOc1ccc(/C=N/NC(=O)Cc2csc(Nc3cccc(C(F)(F)F)c3)n2)cc1	-20%	-1%	0%	?	10µM*[quencher]
COc1ccc(S(=O)(=O)n2nc(C)c(S(=O)(=O)N3CCC(C)CC3)c2C)cc1C	4%	-1%	-4%	0%	1%
CC(C)c1cc(Nc2cccc(O)c2)cc(C(C)C)c1O	7%	0%	?	32µM*	?
CN(Cc1cn[nH]c1-c1ccc2c(c1)OCO2)C1CCOCC1	5%	-2%	5%	3%	12%
CCCCOCCOCCOC(=O)CCCCC(=O)OCCOCCOCCCC	-3%[201 µM]	-6%[201 µM]	/	/	/
CC(C)OC(=O)c1c2c(n3ccccc13)C(=O)c1ccccc1C2=O	-13%	2%	-1%	11µM*	?
CSC1=NSC2=NC(=O)/C(=C\c3cccs3)C(=N)N12	6%	-7%	12%	14µM*	-7%
O=c1c(=Nc2ccccc2O)c(=O)c2ccccc12	-14%	3%	?	10µM*	-13%
COc1cccc(CNC(=O)CN2C(=O)CCCc3ccccc32)c1OC	-9%	20µM*[quencher]	1%	-7%	-2%
COc1ccccc1Nc1nn2c(=O)c3ccc(C(=O)NCCc4ccccc4)cc3nc2s1	5%	-3%	-7%	-13%	-7%
COc1ccc(NC(=O)C2CCC(CNS(=O)(=O)c3ccc(Br)s3)CC2)c(OC)c1 (stereo unspecified)	6%	-3%	-5%	-9%	-18%
Cc1cccc(NC(=O)c2ccc(-n3c(C)nnc3C)cc2)c1	-2%	7%	-1%	-7%	-8%
CCCCCCCC#Cc1ccccc1C(NC(=O)OC)C(C(=O)OC)C(=O)OC (stereo unspecified)	9%[11.2 µM]	-1%[11.2 µM]	1%[11.6 µM]	-13%[11.5 µM]	-18%[11.6 µM]
O=C(O)CCCN1C(=O)/C(=C/c2ccc(-c3nc4ccccc4s3)o2)SC1=S	5%	-3%	-13%	1.6µM*	-28%
CC(C)(C)c1ccc(Oc2ccc(NC(=O)c3cccs3)cn2)cc1	-3%	-2%	28µM*	1%	?
